Calls of active or inactive are those of the source. The rule behind the calls is not given here.
Assay: V-ATPase proton transport modulators in yeast, dose response, S. cerevisiae, pHLuorin, powder set 4 (AID 652071)
Conditions: S. cerevisiae pHLuorin cytosolic pH fluorescence; series mostly up to 100 µM; response change, sign ambiguous: at the top concentration

Response change, sign ambiguous, inactive:
O=C(Nc1ccccc1N1CCCCC1)c1ccc(C(F)(F)F)o1 -23.6%, CS(=O)(=O)Cc1cccc(C(=O)Nc2ccccc2N2CCCCC2)c1 7.01%, CN1CCN(c2ccccc2NC(=O)c2cccc(Br)n2)CC1 18.4%, O=C(Nc1ccccc1N1CCOCC1)c1ccc(Cl)o1 -7.94%, CN1CCN(c2ccccc2NC(=O)c2cc(C#N)ccn2)CC1 11.9%, O=C(Nc1ccccc1N1CCCCC1)c1ccc(-c2ccccc2)o1 4.4%, CN(C)Cc1cccc(C(=O)Nc2ccccc2N2CCCCC2)c1 -22.9%, NC(=O)c1cccc(C(=O)Nc2ccccc2N2CCCCC2)c1 -6.71%, CC(=O)N1CCN(c2ccccc2NC(=O)c2cccc(C(F)(F)F)c2)CC1 4.04%, COCc1ccc(C(=O)Nc2ccccc2N2CCCCC2)o1 -30.8%, O=C(Nc1ccccc1N1CCCCC1)c1ccc(Cl)o1 -19.9%, Cc1cncc(C(=O)Nc2ccccc2N2CCCCC2)n1 -56.8%, COCc1cccc(C(=O)Nc2ccccc2N2CCN(C(C)=O)CC2)c1 14%, CC(=O)N1CCN(c2ccccc2NC(=O)c2cncc(C)n2)CC1 -20.8%, O=C(Nc1ccccc1N1CCCCC1)c1occc1-c1ccccc1 -82.7%, CC(=O)N1CCN(c2ccccc2NC(=O)c2ccc(-c3ccccc3)o2)CC1 -14.9%, CN1CCN(c2ccccc2NC(=O)c2cccc(C#N)c2)CC1 3.79%, CC(=O)N1CCN(c2ccccc2NC(=O)c2cccc(C(F)(F)F)n2)CC1 30.5%, Cc1cccc(C(=O)Nc2ccccc2N2CCN(C)CC2)n1 -22.4%, CN(C)C(=O)c1cccc(C(=O)Nc2ccccc2N2CCCCC2)c1 -8.64%, COCc1ccc(C(=O)Nc2ccccc2N2CCN(C(C)=O)CC2)o1 -4.67%, Cc1cccc(C(=O)Nc2ccccc2N2CCCCC2)n1 -33.3%, COCc1ccc(C(=O)Nc2ccccc2N2CCN(C)CC2)o1 17.8%, CC(=O)N1CCN(c2ccccc2NC(=O)c2ccc(CN(C)C)o2)CC1 -7.44%, O=C(Nc1ccccc1N1CCCCC1)c1cc(C(F)(F)F)ccn1 2.55%, CC(=O)N1CCN(c2ccccc2NC(=O)c2cc(C(F)(F)F)ccn2)CC1 8.23%, N#Cc1cccc(C(=O)Nc2ccccc2N2CCCCC2)c1 -29.4%, CC(=O)N1CCN(c2ccccc2NC(=O)c2cccc(C(N)=O)c2)CC1 -43%, CN1CCN(c2ccccc2NC(=O)c2cc(C(F)(F)F)ccn2)CC1 -25.1%, CN1CCN(c2ccccc2NC(=O)c2occc2-c2ccccc2)CC1 0.05%, CN1CCN(c2ccccc2NC(=O)c2ccc(Br)o2)CC1 2.63%, CC(=O)N1CCN(c2ccccc2NC(=O)c2cccc(S(=O)(=O)N(C)C)c2)CC1 8.75%, CC(=O)N1CCN(c2ccccc2NC(=O)c2cccc(C)n2)CC1 -39.5%, CC(=O)N1CCN(c2ccccc2NC(=O)c2ccc(C(N)=O)o2)CC1 0%

From PubChem BioAssay AID652071 (NMMLSC, 2013)
